Measured values taken from PubChem BioAssay (EPA / NIEHS).
Results filed as inconclusive are left out. Activity calls are given as the source filed them. Rule for the calls, unless noted: active = hit-call score of the fitted dose curve at least 0.9, where 1 is the maximum; inconclusive = response in the unintended direction; inactive = score below 0.9.

Key:
[1] = TOX21_p53_BLA_p2_viability: Viability Assessment in the Tox21 HCT-116 p53 Agonism Beta-lactamase Assay, Phase 2 (AID 2283591);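 note: compound exposure lasted 16 h at 37 °C; actives lower the ATP signal meaning cytotoxicity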
In short: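 HCT-116 p53-bla cells (4000/well) rested 5 h at 37C, then received compounds in DMSO (217-fold dilution) for 16 h at 37C, 5% CO2. After the CCF4 read, CellTiter-Glo was added; ATP luminescence was read after 30 min at room temperature.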

[2] = molecular target: Cellular tumor antigen p53 (Homo sapiens) (UniProt P04637); assay: TOX21_p53_BLA_p2_ratio: Tox21 HCT-116 p53 Agonism Beta-lactamase Assay, Ratio, Phase 2 (AID 2283592)
Chain of Cellular tumor antigen p53 (Homo sapiens) (P04637 whole entry, looked up): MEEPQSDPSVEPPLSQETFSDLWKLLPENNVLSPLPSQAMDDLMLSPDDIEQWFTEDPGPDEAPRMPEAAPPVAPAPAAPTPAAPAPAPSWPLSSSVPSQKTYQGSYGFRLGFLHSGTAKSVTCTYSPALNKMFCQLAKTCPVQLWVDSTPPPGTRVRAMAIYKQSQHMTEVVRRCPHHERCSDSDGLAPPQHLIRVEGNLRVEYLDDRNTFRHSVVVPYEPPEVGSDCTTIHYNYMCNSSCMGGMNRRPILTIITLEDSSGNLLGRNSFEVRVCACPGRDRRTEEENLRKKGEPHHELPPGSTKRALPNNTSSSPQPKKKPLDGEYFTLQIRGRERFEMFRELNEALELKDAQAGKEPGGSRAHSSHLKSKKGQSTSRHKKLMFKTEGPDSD
In short: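 Gain-of-signal p53 agonism was scored from the beta-lactamase FRET ratio (460/530 nm, 405 nm excitation) in HCT116 cells treated 16 h at 37C, 5% CO2, with DMSO serving as negative control and baseline.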

[3] = TOX21_p53_BLA_p3_viability: Viability Assessment in the Tox21 HCT-116 p53 Agonism Beta-lactamase Assay, Phase 3 (AID 2283593);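 note: cells exposed to compound for 16 h before reading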
In short: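 HCT-116 cells (4000/well) rested 5 h at 37C, then got DMSO compounds by pin tool (217-fold dilution) for 16 h at 37C, 5% CO2. After the bla read, CellTiter-Glo was added and luminescence read at 30 min, room temperature.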

[4] = molecular target: Cellular tumor antigen p53 (Homo sapiens) (UniProt P04637); assay: TOX21_p53_BLA_p3_ratio: Tox21 HCT-116 p53 Agonism Beta-lactamase Assay, Ratio, Phase 3 (AID 2283596)
In short: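 HCT116 p53-bla cells (4000/well) given compound in DMSO (217-fold dilution) after 5 h, incubated 16 h at 37C. CCF4-AM substrate 2 h at room temperature; 460/530 nm emission ratio, gain fitted against DMSO.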

[5] = TOX21_p53_BLA_p4_viability: Viability Assessment in the Tox21 HCT-116 p53 Agonism Beta-lactamase Assay, Phase 4 (AID 2283597);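 note: hits lower the luminescence signal meaning cytotoxicity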
In short: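 Following a 16 h exposure at 37C, the treated HCT116 wells were first read for the FRET ratio. They were then lysed with CellTiter-Glo, and ATP luminescence was recorded after 30 min at room temperature.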

[6] = TOX21_p53_BLA_p5_viability: Viability Assessment in the Tox21 HCT-116 p53 Agonism Beta-lactamase Assay, Phase 5 (AID 2283600)
In short: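 After the 460/530 nm beta-lactamase measurement, the wells received an ATP-detection luciferase reagent; signal was read 30 min later at RT. Compound treatment lasted 16 h on cells pre-incubated 5 h post-seeding.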

[7] = molecular target: Cellular tumor antigen p53 (Homo sapiens) (UniProt P04637); assay: TOX21_p53_BLA_p5_ratio: Tox21 HCT-116 p53 Agonism Beta-lactamase Assay, Ratio, Phase 5 (AID 2283599)
In short: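 HCT-116 cells carrying a p53-inducible beta-lactamase reporter were seeded at 4000 cells/well and dosed after 5 h with compound in DMSO (217-fold dilution). After 16 h at 37C, CCF4-AM substrate was added for 2 h, and the 460/530 nm emission ratio was scored as gain-of-signal versus DMSO.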

[8] = molecular target: Cellular tumor antigen p53 (Homo sapiens) (UniProt P04637); assay: TOX21_p53_BLA_p4_ratio: Tox21 HCT-116 p53 Agonism Beta-lactamase Assay, Ratio, Phase 4 (AID 2283601)
In short: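 HCT116 cells carrying an inducible beta-lactamase reporter were plated at 4000 cells/well, rested 5 h, then exposed to compounds in DMSO (217-fold dilution) for 16 h at 37C. CCF4-AM substrate was loaded 2 h at room temperature; 460/530 nm emission ratio scored gain-of-signal versus DMSO.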

[9] = molecular target: Thyroid hormone receptor alpha (Rattus norvegicus) + Thyroid hormone receptor beta (Rattus norvegicus) (UniProt P18113+P63059); assay: TOX21_TR_LUC_GH3_Antagonist_Followup: Tox21 GH3 Thyroid Hormone Receptor Antagonism Luciferase Follow-Up Assay (AID 2283942)
In short: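 Rat pituitary GH3 cells with a TRα/TRβ-driven luciferase reporter, 5 h attachment, then 15 concentrations (92 uM to 5nM final) plus 1.0 nM T3 agonist, 24 h at 37C/5% CO2. ONE-Glo luminescence; signal change fitted against DMSO baseline.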

[10] = molecular target: THRB (gene 7068) (UniProt P10828); assay: TOX21_TRB_BLA_Antagonist_Followup_ratio: Tox21 Thyroid Hormone Receptor beta Antagonism Beta-lactamase (BLA) Follow-Up Assay, Ratio (AID 2283958)
Chain of THRB (gene 7068) (P10828 whole entry, looked up, the tested form may be a part): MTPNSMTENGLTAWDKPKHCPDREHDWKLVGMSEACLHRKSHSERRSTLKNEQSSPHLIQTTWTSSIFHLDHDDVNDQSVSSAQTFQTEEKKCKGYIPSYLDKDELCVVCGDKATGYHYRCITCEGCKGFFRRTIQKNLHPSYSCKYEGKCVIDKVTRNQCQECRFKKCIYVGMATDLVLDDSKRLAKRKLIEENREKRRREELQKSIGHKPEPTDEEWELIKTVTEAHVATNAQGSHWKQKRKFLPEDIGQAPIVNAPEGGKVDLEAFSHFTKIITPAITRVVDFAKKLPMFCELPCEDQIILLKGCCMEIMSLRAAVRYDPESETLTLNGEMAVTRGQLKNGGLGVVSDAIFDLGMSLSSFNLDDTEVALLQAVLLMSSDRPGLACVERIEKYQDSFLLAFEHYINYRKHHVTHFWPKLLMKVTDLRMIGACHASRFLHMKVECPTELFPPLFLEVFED
In short: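 In this antagonist-mode follow-up, a stably integrated GAL4-TRβ LBD fusion drives a UAS-beta-lactamase reporter in HEK293T cells. Loss of ratio signal relative to DMSO after 18 h treatment indicates activity; parallel CellTiter-Glo flags cytotoxicity.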

[11] = molecular target: THRB (gene 7068) (UniProt P10828); assay: TOX21_TRB_COA_Antagonist_Followup_ratio: Tox21 Thyroid Hormone Receptor beta Antagonism through Coactivator Recruitment Follow-Up Assay, Ratio (AID 2283967)
In short: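 Cell-free TR-FRET coactivator recruitment with GST-tagged TRβ LBD (5.0 nM) and fluorescein-labeled SRC-2 peptide (200 nM) detected by terbium anti-GST antibody (2 nM). The 520:495 nm emission ratio was normalized to DMSO (0%) and T3 (100%).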

[12] = molecular target: Retinoic acid receptor RXR-alpha (Homo sapiens) (UniProt P19793); assay: TOX21_TR_RXR_BLA_Antagonist_Followup_ratio: Tox21 Thyroid Hormone Receptor beta Retinoid X Receptor alpha (RXRa) Antagonism Beta-lactamase (BLA) Follow-Up Assay, Ratio (AID 2283972)
Chain of Retinoic acid receptor RXR-alpha (Homo sapiens) (P19793 whole entry, looked up): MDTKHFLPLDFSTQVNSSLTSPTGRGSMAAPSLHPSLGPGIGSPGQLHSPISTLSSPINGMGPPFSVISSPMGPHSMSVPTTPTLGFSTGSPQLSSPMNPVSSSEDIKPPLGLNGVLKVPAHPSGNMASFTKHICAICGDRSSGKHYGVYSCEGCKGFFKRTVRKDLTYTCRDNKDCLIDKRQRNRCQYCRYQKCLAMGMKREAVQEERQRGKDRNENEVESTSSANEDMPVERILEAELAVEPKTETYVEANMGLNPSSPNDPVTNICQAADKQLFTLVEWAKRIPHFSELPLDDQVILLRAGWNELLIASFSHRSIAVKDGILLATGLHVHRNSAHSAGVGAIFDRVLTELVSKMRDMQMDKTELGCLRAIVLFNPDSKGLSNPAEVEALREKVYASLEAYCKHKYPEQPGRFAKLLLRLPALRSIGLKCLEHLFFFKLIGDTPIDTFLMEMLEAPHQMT
In short: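 After 5 h attachment at 37C, HEK293T RXRa-bla cells (2,500/well, 2% charcoal-stripped FBS, no phenol red) received compounds at 11 concentrations in triplicate for 16 h. Beta-lactamase read as 460:530 nm ratio after 2 h RT substrate loading.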

[13] = TOX21_TR_RXR_BLA_Antagonist_Followup_viability: Viability Assessment in the Tox21 Thyroid Hormone Receptor beta Retinoid X Receptor alpha (RXRa) Antagonism Beta-lactamase (BLA) Follow-Up Assay (AID 2283979)
In short: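 RXRa-UAS-bla HEK293T cells seeded 2,500/well in phenol red-free DMEM with 2% charcoal-stripped FBS, attached 5 h, then exposed to compounds at 11 concentrations in triplicate for 16 h at 37C/5% CO2. Viability read by CellTiter-Glo ATP luminescence; bidirectional fit versus DMSO.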

[14] = molecular target: THRA (gene 7067) (UniProt P10827); assay: TOX21_TRA_COA_Antagonist_Followup_ratio: Tox21 Thyroid Hormone Receptor alpha Antagonism through Coactivator Recruitment Follow-Up Assay, Ratio (AID 2283953)
Chain of THRA (gene 7067) (P10827 whole entry, looked up, the tested form may be a part): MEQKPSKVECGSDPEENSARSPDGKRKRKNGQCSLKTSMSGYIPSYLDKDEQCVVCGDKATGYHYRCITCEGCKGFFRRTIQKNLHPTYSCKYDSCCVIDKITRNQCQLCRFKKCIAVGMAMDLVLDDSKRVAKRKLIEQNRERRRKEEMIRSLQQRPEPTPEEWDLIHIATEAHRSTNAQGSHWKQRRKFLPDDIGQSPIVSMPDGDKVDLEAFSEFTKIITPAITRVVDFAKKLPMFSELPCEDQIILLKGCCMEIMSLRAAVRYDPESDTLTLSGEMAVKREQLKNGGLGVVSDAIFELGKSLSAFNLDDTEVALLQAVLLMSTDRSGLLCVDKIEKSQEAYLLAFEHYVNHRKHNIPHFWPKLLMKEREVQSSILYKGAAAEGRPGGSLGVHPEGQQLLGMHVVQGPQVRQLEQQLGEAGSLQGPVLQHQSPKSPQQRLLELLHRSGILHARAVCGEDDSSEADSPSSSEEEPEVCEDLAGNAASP
In short: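 This follow-up to the GH3 luciferase screen checks specificity in a cell-free format. It measures SRC-2 coactivator peptide binding to TRα LBD by TR-FRET and scores loss of ratio signal relative to DMSO.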

[15] = CCTE_Deisenroth_H295R-HTRF_384WELL_ESTRADIOL: CCTE's H295R-HTRF Assay Evaluation of Estradiol Concentration, Deisenroth Lab (AID 2284361; active = hit-call score of the fitted dose curve at least 0.9, where 1 is the maximum; inactive = score below 0.9); conditions: actives raise or lower the signal
In short: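 H295R cells exposed 48 h to chemicals at 0.001 - 100 uM final (nine points, triplicate); estradiol in conditioned medium measured by HTRF immunoassay, fitted bidirectionally versus DMSO. Viability by CellTiter-Glo on same plates.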

[16] = CCTE_Deisenroth_H295R-HTRF_384WELL_TESTOSTERONE: CCTE's H295R-HTRF Assay Evaluation of Testosterone Concentration, Deisenroth Lab (AID 2284373; active = hit-call score of the fitted dose curve at least 0.9, where 1 is the maximum; inactive = score below 0.9); conditions: actives raise or lower the signal
In short: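 Secreted testosterone was quantified by HTRF immunoassay of medium from human adrenocortical H295R cells after 48 h chemical exposure at 0.001–100 uM final. Gain or loss was fitted against DMSO. ATP-based viability was read on matched wells, five experimental replicates.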

[17] = CCTE_Deisenroth_H295R-HTRF_384WELL_CTOX: Cytotoxicity Assessment in CCTE's H295R-HTRF Assay, Deisenroth Lab (AID 2284380)
In short: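 H295R adrenocortical carcinoma cells plated 24 h, then exposed 48 h to nine-point series 0.001–100 uM final, triplicate, n=5. ATP measured by CellTiter-Glo 2.0 luminescence on same plates after medium collection; loss versus DMSO.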

Measured: AC50

COc1ccc(CN2CCNCC2)c(OC)c1OC
inactive: [1] | [2] | [3] | [4] | [5] | [6]

COC1=CC(=O)O[C@@H](/C=C/c2ccc3c(c2)OCO3)C1
inactive: [1] | [2] | [3] | [4] | [5] | [7] | [6] | [8] | [9] | [10] | [11] | [12] | [13]

O=Cc1ccccc1
inactive: [1] | [2] | [3] | [4] | [5] | [6] | [8]

O=c1oc2ccccc2c(O)c1Cc1c(O)c2ccccc2oc1=O
active: [1] 8.02 µM | [2] 6.79 µM | [3] 0.819 µM | [4] 1.07 µM | [5] 3.3 µM | [7] 3.93 µM | [8] 3.95 µM
inactive: [6] | [14] | [11] | [12] | [13]

C[C@@H]1CC[C@@]2(OC1)O[C@H]1[C@@H](O)[C@H]3[C@@H]4CC[C@H]5C[C@@H](O[C@@H]6O[C@H](CO)[C@H](O[C@@H]7O[C@H](CO)[C@@H](O)[C@H](O[C@@H]8OC[C@@H](O)[C@H](O)[C@H]8O)[C@H]7O[C@@H]7O[C@H](CO)[C@@H](O)[C@H](O[C@@H]8O[C@H](CO)[C@@H](O)[C@H](O)[C@H]8O)[C@H]7O)[C@H](O)[C@H]6O)[C@H](O)C[C@]5(C)[C@H]4CC[C@]3(C)[C@H]1[C@@H]2C
active: [1] 19 µM | [2] 39.1 µM | [3] 48.5 µM | [4] 81.5 µM | [5] 18.7 µM | [7] 69.7 µM | [6] 33.3 µM | [8] 76.9 µM | [15] 88.2 µM | [16] 2.93 µM | [17] 6.26 µM
